The source of these data is ChEMBL document CHEMBL3988442, “University of Dundee, Small-Polar-MMV Screening Library” (2021).

Holding throughout (parameters): scale not given: direction of the effect not stated beside the values
Experiment [1] has as its target Protein translocase subunit SecA (Escherichia coli (strain K12)) (UniProt P10408). The experiment is described as follows: Assay to Identify E. coli SecA ATPase Inhibitors. Type of experiment: functional. The settings on record: 30 µM.
Experiment [2] concerns the target T1, Ubiquitin-activating enzyme e1, putative (Leishmania donovani (strain BPK282A1)) (UniProt E9BSI1).
T1 sequence (whole entry): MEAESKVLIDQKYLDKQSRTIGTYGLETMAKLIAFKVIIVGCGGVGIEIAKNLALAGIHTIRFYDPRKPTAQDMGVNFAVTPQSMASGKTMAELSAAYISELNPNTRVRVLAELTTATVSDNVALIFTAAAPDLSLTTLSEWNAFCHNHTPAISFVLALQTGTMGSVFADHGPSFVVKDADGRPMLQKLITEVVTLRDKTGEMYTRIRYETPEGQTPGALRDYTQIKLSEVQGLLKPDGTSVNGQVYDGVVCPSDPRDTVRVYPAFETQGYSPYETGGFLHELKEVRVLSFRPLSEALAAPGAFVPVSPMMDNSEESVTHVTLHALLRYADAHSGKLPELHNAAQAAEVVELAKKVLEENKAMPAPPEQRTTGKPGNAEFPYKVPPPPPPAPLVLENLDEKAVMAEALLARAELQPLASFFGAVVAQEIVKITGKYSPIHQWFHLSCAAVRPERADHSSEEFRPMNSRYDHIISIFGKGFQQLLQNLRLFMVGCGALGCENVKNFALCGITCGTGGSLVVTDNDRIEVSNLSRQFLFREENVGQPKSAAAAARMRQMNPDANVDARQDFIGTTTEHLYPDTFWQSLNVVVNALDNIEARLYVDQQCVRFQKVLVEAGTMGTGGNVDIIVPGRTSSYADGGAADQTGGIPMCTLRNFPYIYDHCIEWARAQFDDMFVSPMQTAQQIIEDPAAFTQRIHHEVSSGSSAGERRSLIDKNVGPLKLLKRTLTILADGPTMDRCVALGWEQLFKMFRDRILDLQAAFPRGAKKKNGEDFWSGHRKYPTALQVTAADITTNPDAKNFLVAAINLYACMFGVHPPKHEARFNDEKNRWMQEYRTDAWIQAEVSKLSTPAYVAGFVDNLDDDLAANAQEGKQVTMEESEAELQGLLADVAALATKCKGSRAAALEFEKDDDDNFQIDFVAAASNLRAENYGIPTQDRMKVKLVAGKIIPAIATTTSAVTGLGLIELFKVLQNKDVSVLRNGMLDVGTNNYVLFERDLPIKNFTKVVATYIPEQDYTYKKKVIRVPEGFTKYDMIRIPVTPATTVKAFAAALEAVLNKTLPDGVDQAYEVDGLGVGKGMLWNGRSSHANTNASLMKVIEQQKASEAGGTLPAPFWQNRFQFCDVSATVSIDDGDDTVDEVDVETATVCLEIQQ
Description: Leishmania donovani Ubiquitin Activating Enzyme (LdE1). Type of experiment: functional. The settings on record: 30 µM.

The target of experiment [3] is AMP-activated protein kinase, AMPK (Homo sapiens) (UniProt P54646+O43741+P54619+Q9UGJ0+Q9Y478+Q13131+Q9UGI9). The experiment is described as follows: AMP-dependent Kinase enzyme assay. An in vitro enzyme assay that detects ADP turnover that is directly proportional to AMPK activity. This uses naive AMPK that is activated during the assay with MK-8722. The format is functional. The settings on record: 30 µM.

In experiment [4] the target is Sialic acid-binding Ig-like lectin 9 (Homo sapiens) (UniProt Q9Y336). Description: Hs-Siglec9 ALPHAscreen SOP 20170721. The settings on record: 10 µM. Background: In Alpha technology, singlet oxygen from a donor bead excites a nearby acceptor bead.
Chain of Sialic acid-binding Ig-like lectin 9 (Homo sapiens) (Q9Y336 whole entry): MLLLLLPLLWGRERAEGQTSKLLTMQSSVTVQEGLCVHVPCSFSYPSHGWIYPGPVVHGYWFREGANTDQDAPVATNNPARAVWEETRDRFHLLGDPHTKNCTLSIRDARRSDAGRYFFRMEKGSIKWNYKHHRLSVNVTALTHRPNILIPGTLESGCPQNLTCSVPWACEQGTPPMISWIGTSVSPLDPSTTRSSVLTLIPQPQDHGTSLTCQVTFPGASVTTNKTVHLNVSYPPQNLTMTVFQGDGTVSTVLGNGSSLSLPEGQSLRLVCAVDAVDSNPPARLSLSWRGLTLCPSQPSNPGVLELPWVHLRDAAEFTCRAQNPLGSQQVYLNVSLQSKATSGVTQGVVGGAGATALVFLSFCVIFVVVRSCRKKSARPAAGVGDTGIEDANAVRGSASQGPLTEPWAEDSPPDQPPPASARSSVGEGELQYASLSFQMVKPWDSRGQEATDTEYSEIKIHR
A further experiment deals with Trypanosoma cruzi. Description: Trypanosoma cruzi phosphomannomutase and mannose-1-phosphate guanylyltransferase assay. Type of experiment: functional. The settings on record: 10 µM.
Experiment [5] concerns the target T2, Arginase-2, mitochondrial (Homo sapiens) (UniProt P78540).
T2 sequence (whole entry): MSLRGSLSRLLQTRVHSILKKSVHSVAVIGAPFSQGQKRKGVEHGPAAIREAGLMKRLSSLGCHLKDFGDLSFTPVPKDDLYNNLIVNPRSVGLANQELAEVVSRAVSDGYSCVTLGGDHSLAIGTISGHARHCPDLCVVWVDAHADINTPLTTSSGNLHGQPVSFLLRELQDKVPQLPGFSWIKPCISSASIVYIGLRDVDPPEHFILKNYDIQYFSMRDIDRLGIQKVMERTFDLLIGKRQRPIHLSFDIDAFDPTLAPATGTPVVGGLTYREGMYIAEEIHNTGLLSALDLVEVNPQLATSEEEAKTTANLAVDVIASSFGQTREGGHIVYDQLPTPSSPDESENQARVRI
The experiment is described as follows: in vitro enzyme assay to detect the production of urea directly proportional to the activity of Arginase II. Also: in the data most compounds retested in dose-response had high values. The format is functional. The settings on record: 33.3 µM.

In experiment [6] the target is T3, Proteasome subunit beta (Trypanosoma cruzi) (UniProt O96673).
T3 sequence (whole entry): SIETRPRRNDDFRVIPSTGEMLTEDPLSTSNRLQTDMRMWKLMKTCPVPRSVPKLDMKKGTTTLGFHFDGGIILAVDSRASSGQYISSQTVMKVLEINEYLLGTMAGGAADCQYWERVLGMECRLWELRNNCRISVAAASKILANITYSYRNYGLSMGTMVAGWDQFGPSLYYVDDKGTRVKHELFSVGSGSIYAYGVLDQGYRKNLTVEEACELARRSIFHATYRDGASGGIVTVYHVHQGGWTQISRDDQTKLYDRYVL
Description: Trypanosoma cruzi proteasome chymotrypsin-like activity (TcProtChymo) assay. Also: in the data most compounds retested in dose-response had high values. The format is functional. The settings on record: 9.37 µM.

The species entered for another experiment is Homo sapiens. Description: To identify inhibition of the IFN signalling (Jak-Stat) pathway via expression of an eGFP reporter gene under the control of an IFN-stimulated response element (ISRE) containing MxA promoter. Type of experiment: functional. The settings on record: 30 µM.
The target of experiment [7] is T4, Tyrosyl-tRNA synthetase, putative (Trypanosoma cruzi (strain CL Brener)) (UniProt Q4DSP6).
T4 sequence (whole entry): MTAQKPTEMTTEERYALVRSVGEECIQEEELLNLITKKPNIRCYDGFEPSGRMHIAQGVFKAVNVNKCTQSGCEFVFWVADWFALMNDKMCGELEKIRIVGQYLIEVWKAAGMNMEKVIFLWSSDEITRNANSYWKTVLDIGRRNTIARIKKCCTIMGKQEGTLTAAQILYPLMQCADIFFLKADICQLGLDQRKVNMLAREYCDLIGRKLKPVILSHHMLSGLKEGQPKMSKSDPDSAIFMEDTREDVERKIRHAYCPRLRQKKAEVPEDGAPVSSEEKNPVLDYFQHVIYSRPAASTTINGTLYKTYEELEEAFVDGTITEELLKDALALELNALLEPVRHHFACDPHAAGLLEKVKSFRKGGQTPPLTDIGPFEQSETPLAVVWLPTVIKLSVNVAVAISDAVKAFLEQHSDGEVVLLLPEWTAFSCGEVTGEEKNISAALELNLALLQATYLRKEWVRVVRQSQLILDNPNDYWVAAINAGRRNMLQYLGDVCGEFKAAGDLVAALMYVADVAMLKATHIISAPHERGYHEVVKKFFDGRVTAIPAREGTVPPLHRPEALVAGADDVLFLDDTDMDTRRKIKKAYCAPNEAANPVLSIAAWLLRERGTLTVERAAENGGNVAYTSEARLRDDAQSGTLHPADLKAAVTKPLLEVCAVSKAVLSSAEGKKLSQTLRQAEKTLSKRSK
The experiment is described as follows: Trypanosoma cruzi tyrosyl tRNA synthetase (TcYRS) _High Tyrosine SOP. Also: in the data most compounds retested in dose-response had high values. Type of experiment: functional. The settings on record: 30 µM.

Experiment [8] concerns the target T4, Tyrosyl-tRNA synthetase, putative (Trypanosoma cruzi (strain CL Brener)). Description: Trypanosoma cruzi tyrosyl tRNA synthetase (TcYRS) SOP. The format is functional. The settings on record: 30 µM.
The target in experiment [9] is Chromo domain-containing protein 1 (Saccharomyces cerevisiae (strain ATCC 204508 / S288c) (Baker's yeast)) (UniProt P32657). The experiment is described as follows: ScCHD-1 Enzyme Inhibition Assay. Also: in the data most compounds retested in dose-response had high values. The format is functional. The settings on record: 30 µM.
Chain of Chromo domain-containing protein 1 (Saccharomyces cerevisiae (strain ATCC 204508 / S288c) (Baker's yeast)) (P32657 whole entry, the tested form may be a part): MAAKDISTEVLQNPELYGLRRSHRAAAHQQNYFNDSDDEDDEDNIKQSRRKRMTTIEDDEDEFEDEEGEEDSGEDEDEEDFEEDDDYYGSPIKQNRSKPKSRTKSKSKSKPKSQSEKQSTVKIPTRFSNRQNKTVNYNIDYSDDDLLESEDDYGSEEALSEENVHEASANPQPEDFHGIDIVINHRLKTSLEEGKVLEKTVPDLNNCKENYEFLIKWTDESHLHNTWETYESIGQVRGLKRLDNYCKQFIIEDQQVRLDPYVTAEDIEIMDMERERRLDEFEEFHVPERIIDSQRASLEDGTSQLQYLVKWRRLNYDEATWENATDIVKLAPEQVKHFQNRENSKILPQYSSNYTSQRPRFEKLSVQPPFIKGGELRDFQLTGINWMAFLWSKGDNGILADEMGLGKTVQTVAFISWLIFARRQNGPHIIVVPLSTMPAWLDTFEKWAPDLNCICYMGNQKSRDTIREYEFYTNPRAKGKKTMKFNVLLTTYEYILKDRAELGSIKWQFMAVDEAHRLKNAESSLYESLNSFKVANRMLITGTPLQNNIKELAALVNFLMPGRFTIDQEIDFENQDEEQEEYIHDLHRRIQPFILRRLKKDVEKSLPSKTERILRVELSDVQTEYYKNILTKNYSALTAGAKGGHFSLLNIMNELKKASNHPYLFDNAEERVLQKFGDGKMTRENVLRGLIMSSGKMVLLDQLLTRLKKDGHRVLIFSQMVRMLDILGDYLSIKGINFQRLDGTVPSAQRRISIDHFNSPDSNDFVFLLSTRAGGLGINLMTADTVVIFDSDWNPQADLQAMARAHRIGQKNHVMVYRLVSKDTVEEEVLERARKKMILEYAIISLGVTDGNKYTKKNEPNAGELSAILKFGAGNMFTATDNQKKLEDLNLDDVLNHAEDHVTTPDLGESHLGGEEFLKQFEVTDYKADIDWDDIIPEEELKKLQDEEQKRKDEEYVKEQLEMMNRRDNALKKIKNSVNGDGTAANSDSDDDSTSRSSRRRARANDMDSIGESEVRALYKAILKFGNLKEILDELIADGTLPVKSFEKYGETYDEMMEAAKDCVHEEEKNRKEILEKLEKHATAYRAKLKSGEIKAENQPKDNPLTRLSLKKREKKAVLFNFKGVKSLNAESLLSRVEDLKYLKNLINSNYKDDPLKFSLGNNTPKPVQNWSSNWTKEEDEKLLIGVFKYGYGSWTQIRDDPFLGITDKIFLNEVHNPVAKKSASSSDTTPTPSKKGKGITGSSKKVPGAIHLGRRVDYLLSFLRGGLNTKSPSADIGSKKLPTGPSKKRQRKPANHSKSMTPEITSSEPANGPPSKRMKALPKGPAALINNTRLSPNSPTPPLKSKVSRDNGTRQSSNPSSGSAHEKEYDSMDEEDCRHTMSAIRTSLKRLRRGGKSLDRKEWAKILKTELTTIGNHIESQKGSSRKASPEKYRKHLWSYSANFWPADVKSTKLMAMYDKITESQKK

For some of these results: Measured potencies and affinities stand elsewhere.

Chain of Protein translocase subunit SecA (Escherichia coli (strain K12)) (P10408 whole entry): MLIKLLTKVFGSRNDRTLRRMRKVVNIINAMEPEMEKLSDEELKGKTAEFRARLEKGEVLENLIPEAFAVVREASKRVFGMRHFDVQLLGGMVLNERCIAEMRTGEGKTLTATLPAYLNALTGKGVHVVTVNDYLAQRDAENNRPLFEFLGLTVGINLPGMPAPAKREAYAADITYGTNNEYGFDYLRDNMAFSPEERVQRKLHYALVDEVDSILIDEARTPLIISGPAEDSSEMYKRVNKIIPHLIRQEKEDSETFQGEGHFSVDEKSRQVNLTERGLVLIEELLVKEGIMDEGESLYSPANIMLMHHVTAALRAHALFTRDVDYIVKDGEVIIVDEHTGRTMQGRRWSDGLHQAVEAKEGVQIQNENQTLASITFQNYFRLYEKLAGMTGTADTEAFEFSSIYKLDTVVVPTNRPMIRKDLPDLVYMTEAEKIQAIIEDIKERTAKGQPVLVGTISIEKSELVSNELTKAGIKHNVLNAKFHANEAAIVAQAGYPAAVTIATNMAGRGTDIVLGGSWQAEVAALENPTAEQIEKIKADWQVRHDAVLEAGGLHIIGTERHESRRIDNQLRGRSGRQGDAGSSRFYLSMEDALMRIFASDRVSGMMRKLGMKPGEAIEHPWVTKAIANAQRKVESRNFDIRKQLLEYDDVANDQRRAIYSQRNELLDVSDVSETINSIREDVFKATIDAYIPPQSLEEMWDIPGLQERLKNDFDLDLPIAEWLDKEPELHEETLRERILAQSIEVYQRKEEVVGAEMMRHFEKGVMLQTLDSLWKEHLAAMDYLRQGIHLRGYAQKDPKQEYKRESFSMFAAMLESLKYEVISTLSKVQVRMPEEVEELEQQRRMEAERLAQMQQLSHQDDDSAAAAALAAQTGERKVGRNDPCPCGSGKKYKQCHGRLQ

For the compound `Cc1ccoc1C(=O)NC1CCN(Cc2cccc3c2OCCO3)CC1`, the Percent Effect in experiment [1] is -5.22%; in experiment [2] it was 16.5%; in experiment [3], -78.8%; in experiment [4], 6.72%; in the experiment with Trypanosoma cruzi, 3.38%; in experiment [5], -5.38%. The Percent Effect was 13.9% in [6]; 8.82% in the experiment listed under Homo sapiens; 13.5% in [7]; 25.3% in [8]; -24.5% in [9].

Take `Cc1cc(CNC2CCCN(c3cccnn3)C2)no1` (stereo not drawn): the Percent Effect is -0.548% in [1]; -2.6% in experiment [2]; -12.2% in [3]; 5.49% in experiment [4]; 0.885% in the experiment on Trypanosoma cruzi; -5.52% in [5]. Further, the Percent Effect in [6] is 15.5%; in the experiment listed under Homo sapiens, 18.9%; in [7], 5.38%; in [8], 13.6%; in experiment [9], -2.81%.

Consider `Cc1cc(NC(=O)NCCc2ccsc2)n(C)n1`, for which the Percent Effect in [1] is -0.993%; in experiment [2], 15.3%; in [3] it was -5.89%; in [4], 15.8%; in the experiment on Trypanosoma cruzi, 0.291%; in [5], -0.883%. For the same compound, the Percent Effect in experiment [6] is 20.7%; in the experiment filed under Homo sapiens it was -9.26%; in experiment [7], 1.05%; in experiment [8], 10.3%; in experiment [9], 85%.

For `Cc1ccc2c(n1)N(CCn1cccn1)CCN(C(=O)NC1CC1)C2`, the Percent Effect in [1] is -4.03%; in experiment [2], 10.8%; in experiment [3] it was -7.12%; in experiment [4] it was 26.1%; with Trypanosoma cruzi it was 6.55%; in [5] it was -1.24%. Besides, the Percent Effect in experiment [6] was 18.1%; in the experiment listed under Homo sapiens, -2.83%; in experiment [7], 5.38%; in [8], 16.1%; in experiment [9] it was -4.31%.

Consider `CCC(=O)N1CCN(C(=O)CCn2cccn2)CC1`, for which the Percent Effect was -1.61% in [1]; 24.3% in experiment [2]; -7.17% in experiment [3]; 0.998% in experiment [4]; 6.96% in the experiment on Trypanosoma cruzi; 0.554% in experiment [5]. Moreover, the Percent Effect in experiment [6] was 8.62%; in the experiment listed under Homo sapiens, 5.89%; in experiment [7], 6.93%; in experiment [8], 25.6%; in experiment [9], -6.76%.

On to `COc1ccc(CNC2CCCN(Cc3noc(C)n3)C2)cc1F` (stereo not drawn), for which the Percent Effect in [1] is -10.4%; in experiment [2] it was 10.4%; in [3] it was 0.711%; in experiment [4] it was 4.31%; in the experiment on Trypanosoma cruzi, -5.06%; in [5], -3.2%. Moreover, the Percent Effect is -1.01% in experiment [6]; 32.5% in the experiment listed under Homo sapiens; 0.971% in experiment [7]; -2.44% in experiment [8]; -5.61% in [9].

With `CCOCCN1CCn2c(C)nnc2C1`, the Percent Effect was 2.73% in [1]; 19% in experiment [2]; 2.63% in [3]; -1.98% in [4]; -5.03% with Trypanosoma cruzi; -3.23% in [5]. Also, the Percent Effect in [6] is 13.9%; in the experiment filed under Homo sapiens, 11.9%; in [7], 4.17%; in [8], 12.7%; in experiment [9], -27.4%.

`Cc1ccc(F)cc1S(=O)(=O)N(C)CC(N)=O`: the Percent Effect is -2.13% in [1]; 11% in experiment [2]; -2.95% in experiment [3]; 2.8% in [4]; -1.19% in the experiment on Trypanosoma cruzi; -2.79% in experiment [5]. For the same compound, the Percent Effect in [6] is 14.8%; in the experiment filed under Homo sapiens, -1.31%; in experiment [7], 9.38%; in experiment [8] it was 16.1%; in [9] it was -0.907%.
